Twelve compounds from PubChem BioAssay (NCI) can be followed below.

Among the test systems are SK-MEL-2 melanoma; EKVX NSCLC; SN12C renal; UO-31 renal; TK-10 renal; ACHN renal; CAKI-1 renal; A498 renal; CCRF-CEM leukemia; MOLT-4 leukemia.
Experiment in all cases: NCI-60 one-dose screen, 48 h (100 = growth as untreated, 0 = no growth, -100 = all killed)
Conditions in all cases: 10 µM unless noted

This is part of a sample that, as a whole, favours compounds with a hit. Of some 83,000 tested, about 20% had one in any assay.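 The test compound was applied at a single concentration to cells in 96-well plates for 48 hours, and percent growth was recorded.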 A number with no mark means an inactive call. Calls of active or inactive are those of the source. Rule for the calls: active = growth percent below 10; inactive = the rest.

Consider `COc1ccc(-c2nc(-c3cn(C)c4ncccc34)cs2)cc1`, for which the growth in the test with SK-MEL-2 melanoma was 1.08% [100 µM] (active); with EKVX NSCLC, -26.4% [100 µM] (active); in the test with SN12C renal, 14.1% [100 µM]; in the test with UO-31 renal, 14.4% [100 µM]; with TK-10 renal it was -21.3% [100 µM] (active); in the test on ACHN renal, 8.63% [100 µM] (active). Also, the growth with CAKI-1 renal is 0.0611% [100 µM] (active); in the test with A498 renal, 24.1% [100 µM]; with CCRF-CEM leukemia, 2.08% [100 µM] (active); with MOLT-4 leukemia it was 2.81% [100 µM] (active).

In the case of `Nc1nc(N)c2c(n1)NC(c1ccc(Cl)cc1)C1CCc3ccccc3C1=N2` (stereo not given), the growth in the test on SK-MEL-2 melanoma is 102%; in the test with EKVX NSCLC, 35.8%; in the test on SN12C renal, 65.9%; in the test with UO-31 renal it was 55.8%; in the test on TK-10 renal, 49.2%; with ACHN renal, 52.7%. The growth in the test with CAKI-1 renal is 37%; in the test with A498 renal, 69.5%; in the test on CCRF-CEM leukemia, 51.5%; in the test with MOLT-4 leukemia, 22.5%.

Turning to `CCN1C(=O)N(CC)C2C1NN=c1s/c(=C\c3cnc(C)n3C)c(=O)n12` (stereo not given), the growth in the test on SK-MEL-2 melanoma is 39.2%; in the test with EKVX NSCLC, 49.7%; in the test on SN12C renal, 33.4%; in the test with UO-31 renal, 40.9%; with TK-10 renal it was 51.5%; in the test on ACHN renal, 34.3%. The growth in the test with CAKI-1 renal is 26%; in the test on A498 renal, -9.65% (active); in the test on CCRF-CEM leukemia, 9.03% (active); in the test with MOLT-4 leukemia, 35%.

Turning to `Cc1ccc2c(-n3nc(C#N)c(C#N)c3N)cc(=O)[nH]c2c1`, the growth was 101% in the test with SK-MEL-2 melanoma; 67.9% with EKVX NSCLC; 76.4% in the test on SN12C renal; 45.2% in the test with UO-31 renal; 108% in the test on TK-10 renal; 83.1% in the test with ACHN renal. In addition, the growth in the test on CAKI-1 renal is 82.6%; in the test on A498 renal it was 105%; in the test on CCRF-CEM leukemia it was 88.6%; in the test on MOLT-4 leukemia, 99.3%.

As for `Cc1c(CN)cc(-c2ccc(Cl)cc2)n1-c1ccccc1`, the growth was 90.2% in the test with SK-MEL-2 melanoma; 82.6% with EKVX NSCLC; 87.6% in the test with SN12C renal; 59.2% in the test with UO-31 renal; 66.3% in the test with TK-10 renal; 74.7% in the test on ACHN renal. The growth in the test with CAKI-1 renal was 40.7%; in the test with A498 renal, -7.73% (active); in the test with CCRF-CEM leukemia, 81.7%; in the test with MOLT-4 leukemia, 82.3%.

On to `CCCC(CC)(C(=O)Nc1ccc2nc(C)cc(N)c2c1)C(=O)Nc1ccc2nc(C)cc(N)c2c1`, for which the growth in the test with SK-MEL-2 melanoma was 108%; in the test with EKVX NSCLC it was 101%; in the test on SN12C renal it was 105%; with UO-31 renal, 90.1%; in the test on TK-10 renal it was 96.5%; in the test with ACHN renal, 105%. Besides, the growth was 91.9% in the test with CAKI-1 renal, 104% with A498 renal, 99.9% with CCRF-CEM leukemia and 98.8% with MOLT-4 leukemia.

For the compound `O=C(Nc1ccc(Cl)cc1)Oc1c(Cl)c(Cl)c(Cl)c(Cl)c1Cl`, the growth in the test with SK-MEL-2 melanoma was 95.7%; in the test with EKVX NSCLC, 80.6%; with SN12C renal, 97.6%; in the test on UO-31 renal, 78.5%; with TK-10 renal, 115%; in the test on ACHN renal, 87.9%. Besides, the growth in the test on CAKI-1 renal was 86.1%; in the test with A498 renal, 74.6%; in the test with CCRF-CEM leukemia it was 92.1%; in the test with MOLT-4 leukemia it was 95.6%.

For `Nc1[nH]c(=S)nc2oc(-c3ccccc3)c(-c3ccccc3)c12`, the growth with SK-MEL-2 melanoma was 101%; with EKVX NSCLC, 98%; with SN12C renal, 97.5%; in the test on UO-31 renal it was 86.9%; in the test with TK-10 renal it was 114%; in the test on ACHN renal it was 101%. Further, the growth in the test with CAKI-1 renal is 109%; in the test on A498 renal, 90.8%; in the test with CCRF-CEM leukemia, 119%; in the test with MOLT-4 leukemia, 107%.

`CN1C(=O)/C(=C2\SC(=Nc3ccccc3)N(Nc3ccccc3)C2=O)c2ccccc21`: the growth is 108% in the test on SK-MEL-2 melanoma; 101% in the test with EKVX NSCLC; 97.8% in the test with SN12C renal; 61.4% with UO-31 renal; 148% with TK-10 renal; 95.3% with ACHN renal. The growth with CAKI-1 renal is 74.2%; with A498 renal, 103%; in the test with CCRF-CEM leukemia it was 103%; with MOLT-4 leukemia, 101%.

On to `O=C(CCCCCNC(=O)c1cc(=O)c(O)co1)Nc1ccccc1`, for which the growth in the test with SK-MEL-2 melanoma was 105%; in the test with EKVX NSCLC, 98.1%; with SN12C renal, 110%; in the test with UO-31 renal, 83.9%; in the test on TK-10 renal, 93.6%; in the test on ACHN renal, 102%. Further, the growth is 95.3% in the test with CAKI-1 renal, 96% in the test on A498 renal, 95.1% in the test with CCRF-CEM leukemia and 106% in the test on MOLT-4 leukemia.

With `COC(=O)CC[C@@H]1O[C@@H](c2ccc(F)cc2)[C@@H](O)[C@H]1O`, the growth was 109% in the test with SK-MEL-2 melanoma; 104% in the test with EKVX NSCLC; 109% in the test on SN12C renal; 94% with UO-31 renal; 101% in the test on TK-10 renal; 101% in the test with ACHN renal. For the same compound, the growth with CAKI-1 renal was 96.8%; in the test with A498 renal it was 112%; with CCRF-CEM leukemia, 107%; in the test on MOLT-4 leukemia, 105%.

Consider `Nc1nc(N)c2c(n1)NC(c1cccc(Nc3ccnc4cc(C(F)(F)F)ccc34)c1)CC(c1ccccc1)=N2` (stereo not given), for which the growth in the test with SK-MEL-2 melanoma is 35.1%; in the test with EKVX NSCLC, 51.5%; in the test with SN12C renal, 65.4%; in the test on UO-31 renal, 62.6%; in the test on TK-10 renal it was 83.1%; with ACHN renal, 75.8%. Besides, the growth in the test with CAKI-1 renal was 42.7%; in the test on A498 renal it was 77.8%; in the test with CCRF-CEM leukemia it was 32.4%; with MOLT-4 leukemia it was 6.47% (active).
